Data reported in PubChem BioAssay (NCI).
Compounds without any hit were thinned out: in the full panel of roughly 83,000, 20% have a hit.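 Single-dose data. Exposure time 48 hours. Values below 10 considered active.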 Calls of active or inactive are those of the source.

Each compound was assayed on HT29 colon (assay: NCI-60 one-dose screen, 48 h (100 = growth as untreated, 0 = no growth, -100 = all killed)). Conditions: 1 µM.
Description: Growth inhibition of the HT29 human tumor cell line is measured as a screen for anti-cancer activity. Cells are grown in 96 well plates and exposed to the test compound for 48 hours. Compounds are tested at a single concentration, which is 10^-5 M for most compounds. The reported endpoint is percent growth (GI% or GIPRCNT), where numbers from 0 - 100% represent growth inhibition, and numbers from -100% - 0 represent cell death. For example, a value of 40 represents 60% growth inhibition. A value of 0 means no net growth occurred over the course of the experiment. A value of -40 indicates 40% of cells at the beginning of the experiment died by the end of the experiment. A value of -100 means all cells are dead at the end of the experiment.
NCI-60 Human Tumor Cell Lines Screen was performed using the standard one-dose NCI protocol, which is described in more detail at https://dtp.cancer.gov/discovery_development/nci-60/default.htm.
Compounds with GIPRCNT values below 10 were considered active. Activity score was based on GIPRCNT using the following formula: […]
Score is 0 for GIPRCNT values of 100 or above, 50 for GIPRCNT values of 0, and 100 for GIPRCNT values of -100.

Row | SMILES | growth
1 | CC/C(=C(/c1ccc(O)cc1)c1ccc(OCCN(C)C(=O)CCOCCNC(=O)Cc2ccc3c(c2)CN([C@@H]2CCC(=O)NC2=O)C3=O)cc1)c1ccccc1 | 103% (inactive)
2 | CC/C(=C(\c1ccc(O)cc1)c1ccc(OCCNC)cc1)c1ccccc1 | 98.7% (inactive)

Same assay, conditions: 10 µM

Row | SMILES | growth
3 | CC/C(=C(/c1ccc(O)cc1)c1ccc(OCCN(C)C(=O)CCOCCNC(=O)Cc2ccc3c(c2)CN([C@@H]2CCC(=O)NC2=O)C3=O)cc1)c1ccccc1 | 91.3% (inactive)
4 | CC/C(=C(\c1ccc(O)cc1)c1ccc(OCCNC)cc1)c1ccccc1 | 55.6% (inactive)

Same assay, conditions: 10 µM unless noted

Row | SMILES | growth
5 | Cn1cc(-c2cc(N)n3nc(-c4c[nH]c5ccccc45)cc3n2)c2cc(Cl)ccc21 | -51.4% (active)
6 | CCc1ccccc1NC(=O)N/C(N)=N/c1nc2ccccc2s1 | -25% (active)
7 | Cc1ccc2nc(COc3ccc(C(=O)NNC(=O)Nc4ccc(Cl)c(C(F)(F)F)c4)cc3)[nH]c2c1 | 75.9% (inactive)
8 | CC1=C(C)C(=O)C(NCCN2CCOCC2)=C(Br)C1=O | 93.7% (inactive)
9 | C=CC[n+]1cccc2c3ccccc3ccc21 | 47.3% (inactive)
10 | COc1ccc2[nH]c(=O)c(CSc3ccccc3Nc3nccc(-c4ccc5c(c4)OCO5)n3)cc2c1 | 75.2% (inactive)
11 | COc1ccc(NC(=O)N/N=C/c2c[nH]c3ccccc23)cc1 | 2.49% (active)
12 | Nc1cc(-c2c[nH]c3ccc(Br)cc23)nc2cc(-c3c[nH]c4ccccc34)nn12 | -54.8% (active)
13 | CN(C(=O)CN1C(=O)/C(=C/c2ccco2)SC1=S)C1CCS(=O)(=O)C1 (stereo not given) | 99.5% (inactive)
14 | COc1ccc2c(c1)C(=O)N(C)C2C1c2c(cc3c(c2OC)OCO3)CCN1C (stereo not given) | 33.2% (inactive)
15 | O=C(Nc1nc2ccc([N+](=O)[O-])cc2s1)Nc1ccccc1F | 5.55% (active)
16 | O=C(N/N=C/c1ccsc1)c1[nH]c2ccc(Br)cc2c1-c1ccccc1 | -62.8% (active)
17 | COc1c2c(cc3c1C(CCc1ccccc1)N(C)CC3)OCO2 (stereo not given) | -13.3% (active)
18 | C=CC(=O)Nc1ccc(C(=O)/C=C/c2ccc(N(C)C)cc2)c(O)c1 | -37.7% (active)
19 | CCc1ccccc1-c1nc(CN[C@@H]2C[C@@H]3C[C@H]([C@H]2C)C3(C)C)c(C)o1 | -73.8% (active)
20 | O=C(NN1C(=O)/C(=C/C=C/c2ccc([N+](=O)[O-])o2)SC1=S)c1ccc([N+](=O)[O-])cc1 | -80.3% (active)
21 | OCCn1cc(-c2nc3ccc4[nH]ncc4c3c3c2CCCC3)cn1 | 19.7% (inactive)
22 | CCOc1ccc2[nH]c(=O)c(C(c3nnnn3CC3CCCO3)N3CCN(Cc4ccccc4)CC3)cc2c1 (stereo not given) | 117% (inactive)

Row | SMILES | growth
23 | COc1ccc(N=Nc2c(N)nn3c(-c4ccc([N+](=O)[O-])cc4)ccnc23)cc1 | 96.3% (inactive)
24 | Nc1nc2cc(-c3ccc4ncnc(NCc5ccccc5)c4c3)ccc2o1 | 37.2% (inactive)
25 | O=Cc1cncc(-c2ccc3ncnc(N4CCc5cc(F)c(Cl)cc54)c3c2)c1 | 56.6% (inactive)
26 | Cc1cccc(/C=C/c2ccc(NC(=S)NCCCCN(C)C)cc2)c1 | -64.2% (active)
27 | Cn1cc(Nc2ncnc(-c3ccc(N4CCCC4)c(C#N)c3)n2)cn1 | 74.6% (inactive)
28 | COc1cc(CNC(=O)C[C@H](C)CCC=C(C)C)ccc1OCc1cn(-c2cccc(C(F)(F)F)c2)nn1 | 96.6% (inactive)
29 | COc1ccc(-c2nc3ccc(-c4nnc(SCc5ccccc5)o4)cc3[nH]2)cc1OC | 52.9% (inactive)
30 | CC(=O)C[n+]1cccc2c3ccccc3ccc21 | 93.4% (inactive)
31 | O=C(Nc1ccc(S(=O)(=O)N2CCCCC2)cc1)C(Cl)Cl | 109% (inactive)
32 | CCCN(CCC)S(=O)(=O)c1ccc(C(=O)O)cc1.CCCN(CCC)S(=O)(=O)c1ccc(C(=O)O)cc1.[Cl][Pt+2][Cl].[NH2-].[NH2-] | 42% (inactive)
33 | Cc1nn(-c2ccccc2)c2nc(C)n(C(=O)N/N=C/c3cccc([N+](=O)[O-])c3)c(=O)c12 | 88.6% (inactive)
34 | Nc1nn2c(-c3cc4cc(Br)ccc4oc3=O)ccnc2c1N=Nc1ccccc1 | 22.4% (inactive)
35 | Cc1ccc(C(=O)Nc2cccc(C(=O)NC(=S)Nc3ccc(S(N)(=O)=O)cc3)c2)cc1 | 85.1% (inactive)
36 | O=CNc1cccc(-n2cnc3cc(-c4ccc(O)cc4)ccc32)c1 | 22.7% (inactive)
37 | N#Cc1cc(-c2ccnc(Nc3ccc(N4CCN(C5COC5)CC4)cc3)n2)ccc1N1CCCC1 | 18.6% (inactive)
38 | Cn1cc(-c2cc(N)n3nc(-c4c[nH]c5ccccc45)cc3n2)c2cc(F)ccc21 | -35.4% (active)
39 | FC(F)(F)CN1CCN(CCn2c(C(F)(F)F)cc3c(Cl)ncnc32)CC1 | 12.5% (inactive)
40 | CCOc1ccccc1[C@H]1C(C(=O)c2ccc(Cl)cc2)C2(N[C@@H]1c1ccccc1)C(=O)Nc1ccccc12 (stereo not given in full) | -0.161% (active)
